p53ts 32C tox: kills p53ts cells at the permissive temperature; H1299-p53A138V at 32C, ATP luminescence viability, 24 h; Potency, µM (series often up to 46.1 µM), inactives show top-dose activity change, negative = cytotoxicity, actives largely listed as cytotoxic; 130,000 tested, 0.93% active; AID 924;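 note: potency is the fitted concentration of half-maximal effect; 0% = DMSO and -100% = full killing by reference compound; nearly all actives have a fitted effect of over 55% in size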
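Cells: H1299 p53ts (A138V), 600/well, pre-incubated 16–30 h at 37C. Cpd up to 46 uM, 24 h, 32C. Readout: ATPlite luminescence, 20 min RT. Normalization: DMSO vs tamoxifen 100 uM. AC50 by Hill equation.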
Peg3 imprint: inducers of genomic imprint erasure in mouse ES cells. mouse ES Peg3-LacZ reporter, beta-gal luminescence, 40 h. Potency, µM (highest dose often 60.7 µM), without a hit: at the highest dose activity change, positive = activation, actives largely listed as activators. 110,000 tested, 0.02% active; note: potency is the fitted concentration of half-maximal effect
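Each well holds 300 Peg3LacZ-Neo (maternal) female ES cells incubated 40 h at 37C, 5% CO2. LacZ is measured by BetaGlo luminescence, with AC50 and maximum efficacy derived from dose-response curves.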
Ub-GFP proteasome: ubiquitin-GFP accumulation via proteasome inhibition; 67,000 tested, under 10 active; Ubiquitin-GFP reporter cells, proteasome inhibition, GFP fluorescence; response scale: untreated = 0%, 10 µM MG-132 = 100%; Potency, µM (top dose mostly 45.9 µM), without a hit: top-dose activation (GFP accumulation), usual class: activators; AID 526; active = well fitted activation curve with a large enough effect, not every such curve was filed as active; inconclusive = small, poorly fitted or top-dose-only effect, or another doubt; inactive = no such curve, though single readings can be large or run the other way; note: potency is the fitted concentration of half-maximal effect
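U2OS cells stably expressing ubiquitin(G76V)-GFP, seeded overnight in 0.5% FBS medium, were exposed to compounds (qHTS, 46 uM to 2.9 nM) for 4 hr at 37 °C. GFP-positive cells were counted by laser cytometry (488 ex/515 em), normalized between basal and 10 uM MG-132.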
Epigenetic mod: epigenetic modulators derepressing GFP locus in mouse cells; Potency, µM (series often up to 46.1 µM), inactives show top-dose GFP derepression (activation); mouse C127i GFP locus derepression, cytometry, 30 h; 68,000 tested, 0.09% active; note: % of control where 0% means no effect
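Read-out is the number of GFP-positive cells, scored as fluorescent objects 20 to 120 um wide, reflecting derepression of a silenced CMV-GFP reporter in murine C127i cells after 30 h compound exposure at 37 C.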
p53ts 39C kill: kills p53ts cells at the nonpermissive temperature; H1299-p53A138V viability at 39C, ATP luminescence, 24 h; Potency, µM (titrated, usually from 46.1 µM), for the others: at the highest dose activity change, negative = cell killing, usual class: cytotoxic; 130,000 tested, 1.5% active; AID 902; note: potency is the fitted concentration of half-maximal effect; % is set by controls: 0 for no effect and ±100 for the full control effect; nearly all actives have a fitted effect of over 55% in size
HBB splice mod: hemoglobin beta splicing modulation | HBB splicing reporter cell assay, activation; EGFP reporter with mutant IVS2-654 intron; response scale: normalised to 500 nM splice-correcting PNA | Potency, µM (top dose mostly 46.1 µM), for the others: at the highest dose activation, actives largely listed as activators | 65,000 tested, 0.06% active | AID 925; note: potency is the fitted concentration of half-maximal effect; 0% is about no effect
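Compounds were applied for 2 days to HeLa EGFP-654 cells, 500/well in Optimem with 2% FCS. The reporter's EGFP is disrupted by mis-splicing of beta-globin intron IVS2-654. Readout: summed well GFP fluorescence from 488 nm laser scanning; reference was 500 nM antisense […] 654 PNA.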
An asterisk follows results filed as active; [ ] = remark or other dose. The list is not random: actives were taken first. Their share in the collection is about 1.6%. Unless noted, calls come from the whole dose curve; as a rule, active = well fitted curve in the direction sought with a large enough effect; inconclusive = small, poorly fitted or top-dose-only effect, or another doubt; inactive = no such curve, though single readings can be large; an effect the other way counts as inactive or inconclusive.

How did Cc1ccc2nc(/C(C#N)=C/c3ccc(-c4ccc(F)cc4F)o3)[nH]c2c1 do in these assays?
p53ts 32C tox: 6.3µM*; Peg3 imprint: -19%[10.9 µM]; p53ts 39C kill: 5µM*

How did CCS(=O)(=O)c1ncc(Cl)c(C(=O)Nc2c(C(=O)Nc3cccc(C)c3)oc3ccccc23)n1 do in these assays?
p53ts 32C tox: inconclusive; Peg3 imprint: -37%[10.9 µM]; p53ts 39C kill: 20µM*

How did COc1ccc(C(=O)Nc2ccc3c(c2)nc2n3CCSC2)cc1 do in these assays?
p53ts 32C tox: 5µM*; Peg3 imprint: -13%; Epigenetic mod: 5%; p53ts 39C kill: 6.3µM*; HBB splice mod: 4%[0.369 µM]

Results for CCN1C(=O)c2cccc3c(NC(=O)c4ccc5c(c4)OCCO5)ccc1c23 ?
p53ts 32C tox: 3%; Peg3 imprint: -11%; Ub-GFP proteasome: 15%; Epigenetic mod: 13µM*; p53ts 39C kill: -3%; HBB splice mod: 0%

How did CCOc1ccc(N2CC(NC(=O)C3CCCC3)CC2=O)cc1 (stereo unspecified) do in these assays?
p53ts 32C tox: -4%; Peg3 imprint: -5%[10.9 µM]; p53ts 39C kill: -6%

Results for O=C(NCCCN1CCN(c2ccccc2F)CC1)c1cc2c(s1)-c1ccccc1OC2 ?
p53ts 32C tox: inconclusive; Peg3 imprint: -11%[10.9 µM]; p53ts 39C kill: 13µM*

Results for CC1=C(C(=O)OC2CCCCCC2)C(c2ccc(Cl)cc2)CC(=O)N1 (stereo unspecified) ?
p53ts 32C tox: 2%; Peg3 imprint: -9%[10.9 µM]; p53ts 39C kill: inconclusive

Results for O=C(Nc1ccccn1)c1cc2ccccc2o1 ?
p53ts 32C tox: 4.5µM*; p53ts 39C kill: 5µM*

What do the screens show for `Cc1ccc(S(=O)(=O)c2c(C)nn(C(C)(C)C)c2OC(=O)C(C)(C)C)cc1`?
p53ts 32C tox: -2%; Peg3 imprint: -13%; Ub-GFP proteasome: 9%; Epigenetic mod: 4%; p53ts 39C kill: 7%; HBB splice mod: -1%

Results for Cc1cc(C)cc(N2CC(c3nnc(NC(=O)c4ccco4)s3)CC2=O)c1 (stereo unspecified) ?
p53ts 32C tox: -3%; Peg3 imprint: -13%[10.9 µM]; p53ts 39C kill: 34%

What do the screens show for `Cc1cccc(-n2ncc3c(N4CCCC4)ncnc32)c1`?
p53ts 32C tox: 3.2µM*; Peg3 imprint: -23%; Ub-GFP proteasome: -8%; Epigenetic mod: 0%; p53ts 39C kill: 5µM*; HBB splice mod: 1%

Results for Cc1ccc(C)c(Nc2nn3c(=O)c4ccc(C(=O)NCCc5ccccc5)cc4nc3s2)c1 ?
p53ts 32C tox: -6%; Peg3 imprint: 23%[10.9 µM]; p53ts 39C kill: 3.2µM*

How did CCOC(=O)c1c(NC(=O)c2cc(=O)c3ccc(C)cc3o2)sc(C)c1C do in these assays?
p53ts 32C tox: 12%; Peg3 imprint: -9%[10.9 µM]; p53ts 39C kill: 1%

Results for CCN1CCN(c2cc(C)c3cc(NC(=O)c4cc(OC)c(OC)c(OC)c4)ccc3n2)CC1 ?
p53ts 32C tox: -8%; Peg3 imprint: -8%[10.9 µM]; p53ts 39C kill: -30%

Results for CCc1cc2c(=O)c(-c3nc4ccccc4[nH]3)coc2cc1OC(=O)N1CCOCC1 ?
Epigenetic mod: 4%[20.6 µM]

What do the screens show for `COc1ccc(Nc2nnc(-c3ccc(C)c(S(=O)(=O)N4CCN(C)CC4)c3)c3ccccc23)cc1`?
p53ts 32C tox: -1%; Peg3 imprint: -10%[10.9 µM]; p53ts 39C kill: 24%

Results for Cc1ccc(NC(=O)CSc2nc(-c3ccccc3Cl)nc3cc(=O)[nH]n23)c(C)c1 ?
p53ts 32C tox: 21%; Peg3 imprint: 5%[10.9 µM]; p53ts 39C kill: 44%

High-throughput results: PubChem, National Center for Advancing Translational Sciences (NCATS)
